{
  "source": "PubChem BioAssay AID686979",
  "about": "(National Center for Advancing Translational Sciences (NCATS), 2013)",
  "note": "Hit rate of the full screen: of about 420,000 compounds, about 50,000 (12%) were called active. Inconclusive results (about 26%) are left out. Calls follow the shape of the dose curve; as a rule, active = well fitted inhibition curve with a large enough effect; inconclusive = small, poorly fitted or top-dose-only effect; inactive = flat fitted curve, though single readings scatter. Shown is part of a subset that was picked to be rich in actives. % is scaled to controls: 0 for no effect and ±100 for the full control effect; potency is read from the fitted curve at half-maximal effect.",
  "data": [
    {"test": "qHTS for Inhibitors of human tyrosyl-DNA phosphodiesterase 1 (TDP1): qHTS in cells in presence of CPT; also: nearly all actives have a fitted effect of over 55% in size", "conditions": "chicken DT40 Tdp1-/-;hTDP1 cells + 20 nM CPT, ATP luminescence, 48 h; series mostly up to 46.2 µM; activity change, negative = growth inhibition: at the top concentration", "summary_of_the_method": "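Chicken DT40 Tdp1-/- cells complemented with human TDP1, 400 cells/well, exposed to compounds plus 20 nM camptothecin for at least 48 h at 37 C; viability read as ATP content by CellTiter-Glo luminescence.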", "values": [
      {"smiles": "CCC(C)(C)NC(=O)C(c1ccc(O)cc1)N(Cc1ccco1)C(=O)CCC(=O)Nc1ccccn1", "note": "(centres undefined)", "activity change, negative = growth inhibition": "-11.3% (inactive)"},
      {"smiles": "Cc1ccc(C)c2[nH]c(=O)c(CCNC(=O)CC(C)C)cc12", "activity change, negative = growth inhibition": "10.6% (inactive)"},
      {"smiles": "O=[N+]([O-])c1cccc(C=NN=Cc2ccccc2O)c1", "activity change, negative = growth inhibition": "4.42% (inactive)"},
      {"smiles": "Cc1ccc(C(=O)NCC(=O)OCC(=O)Nc2cccc(S(=O)(=O)N3CCCC3)c2)cc1C", "activity change, negative = growth inhibition": "-26.5% (inactive)"},
      {"smiles": "O=C(CN(c1cc(C(F)(F)F)ccc1Cl)S(=O)(=O)c1ccccc1)NCc1cccnc1", "Potency": "20.6 µM (active)"},
      {"smiles": "COc1ccccc1NC(=O)[C@H](COCc1ccccc1)NC(=O)OC(C)(C)C", "Potency": "23.1 µM (active)"},
      {"smiles": "NC(=O)c1cc2ccccc2o/c1=N/NC(=O)c1cccc(F)c1", "Potency": "inactive"},
      {"smiles": "COc1ccc(C(=O)COC(=O)CN2C(=O)C3CC=CCC3C2=O)c(OC)c1", "note": "(centres undefined)", "activity change, negative = growth inhibition": "-12.9% (inactive)"},
      {"smiles": "CCN(C(=O)c1cc([N+](=O)[O-])ccc1NCc1cccnc1)c1ccccc1", "activity change, negative = growth inhibition": "-12% (inactive)"},
      {"smiles": "CC(=O)N(CN1C(=O)C2C3C=CC(C3)C2C1=O)c1cccc(Cl)c1", "note": "(centres undefined)", "activity change, negative = growth inhibition": "-1.76% (inactive)"},
      {"smiles": "CC1=NN(C(=O)Cc2ccc(C)cc2)C(O)(c2cccnc2)C1", "note": "(centres undefined)", "activity change, negative = growth inhibition": "-20.6% (inactive)"},
      {"smiles": "COc1cc2c(cc1OC)/C(=C/C(=O)c1ccc(NC(C)=O)cc1)NCC2", "activity change, negative = growth inhibition": "-0.215% (inactive)"},
      {"smiles": "CS(=O)(=O)N1CCC2(CC1)CN(Cc1ccccc1)C2", "activity change, negative = growth inhibition": "-3.76% (inactive)"},
      {"smiles": "COc1ccc(Cl)cc1NC(=O)CCN1CCOCC1", "activity change, negative = growth inhibition": "7.94% (inactive)"},
      {"smiles": "O=C(Nc1ccc(-c2nc3cc(NC(=O)c4ccccc4Cl)ccc3o2)cc1)c1ccccc1Cl", "Potency": "7.31 µM (active)"},
      {"smiles": "Brc1cc(/C=N/n2cnnc2)oc1Br", "activity change, negative = growth inhibition": "-27.2% (inactive)"},
      {"smiles": "Cc1cccc(N2CC(C(=O)Nc3ccccc3N3CCCC3)CC2=O)c1C", "note": "(centres undefined)", "activity change, negative = growth inhibition": "9.32% (inactive)"},
      {"smiles": "O=S(=O)(Nc1ccccc1)c1ccc(NS(=O)(=O)c2cccs2)cc1", "activity change, negative = growth inhibition": "25.5% (inactive)"},
      {"smiles": "Cc1ccc(Nc2nc3ccccc3nc2-n2nc(C)cc2C)c(Cl)c1", "activity change, negative = growth inhibition": "8.53% (inactive)"},
      {"smiles": "CSCCC(Nc1ccc(S(=O)(=O)N2CCOCC2)cc1[N+](=O)[O-])C(=O)OCC(=O)N(C(C)C)C(C)C", "note": "(centres undefined)", "activity change, negative = growth inhibition": "-16.1% (inactive)"},
      {"smiles": "COc1ccc(N2CCN(c3cc(C)nc4nncn34)CC2)cc1", "Potency": "13 µM (active)"},
      {"smiles": "CC(C)C[C@@H]1COc2cc(N3CCC[C@@H]3CO)ccc2S(=O)(=O)N1", "activity change, negative = growth inhibition": "-16.9% (inactive)"},
      {"smiles": "Cc1cc(C)n(-c2c(F)c(F)c(COC(=O)c3ccccc3)c(F)c2F)n1", "activity change, negative = growth inhibition": "-8.41% (inactive)"},
      {"smiles": "COc1ccc(C(=O)Nc2c(Cl)cc(Cl)cc2C(=O)N2CCC(C)CC2)cc1", "activity change, negative = growth inhibition": "-13.5% (inactive)"},
      {"smiles": "O=C(c1ccccc1)N1CCN(c2cc(-c3ccccc3)nc3cc(-c4cccc(Cl)c4)nn23)CC1", "Potency": "23.1 µM (active)"},
      {"smiles": "COc1ccccc1CNC(=O)[C@@H]1CCCN1C(=O)[C@@H]1Cc2ccccc2CN1C(=O)OC(C)(C)C", "Potency": "18.4 µM (active)"},
      {"smiles": "COc1cc(/C=N/n2c(C)n[nH]c2=S)ccc1OCc1ccccc1", "activity change, negative = growth inhibition": "-11.3% (inactive)"},
      {"smiles": "O=C(COC(=O)C1(c2ccc(F)cc2)CCCC1)N1CCNC1=O", "activity change, negative = growth inhibition": "-1.2% (inactive)"},
      {"smiles": "CN=C1SC(CC(=O)Nc2ccc(C(=O)O)cc2)C(=O)N1C", "note": "(centres undefined)", "activity change, negative = growth inhibition": "-17.1% (inactive)"},
      {"smiles": "CCCCN(C=O)c1c(CC)nc2c(OCCC3CCCCC3)cccn12", "Potency": "16.4 µM (active)"},
      {"smiles": "O=C(COC(=O)c1ncc(Cl)c(Cl)c1Cl)NCc1cccs1", "activity change, negative = growth inhibition": "-5.21% (inactive)"},
      {"smiles": "CCOC(=O)c1ccccc1NC(=S)N1CCC(C(N)=O)CC1", "activity change, negative = growth inhibition": "1.5% (inactive)"},
      {"smiles": "COC(=O)[C@]1(C)CCC[C@@]2(C)C3CC[C@]4(OC(C)=O)C[C@@]3(CCC21)CC4=NO", "note": "(some centres undefined)", "Potency": "16.4 µM (active)"},
      {"smiles": "Cc1occc(=O)c1OCc1c(Cl)cccc1Cl", "activity change, negative = growth inhibition": "-17.7% (inactive)"},
      {"smiles": "O=C1C(Cl)=C(Oc2ccccc2)C(=O)c2ccccc21", "Potency": "0.326 µM (active)"},
      {"smiles": "C=CCOC(=O)C1=C[C@H](c2ccc(Br)cc2)C[C@H](OCCCCO)O1", "activity change, negative = growth inhibition": "-10.5% (inactive)"},
      {"smiles": "Cc1ccc(C(=O)NNC(=O)C(C)Oc2ccc3ccccc3c2)o1", "note": "(centres undefined)", "activity change, negative = growth inhibition": "-9.14% (inactive)"},
      {"smiles": "Cc1cccc2c1cnn2C(=O)CCC(=O)NC1CCCCC1", "activity change, negative = growth inhibition": "5.61% (inactive)"},
      {"smiles": "COc1cc(/C=C/C(=O)O)cc(S(=O)(=O)Nc2ccccc2C(=O)NCCc2ccccc2)c1OC", "activity change, negative = growth inhibition": "9.8% (inactive)"},
      {"smiles": "CCOC(=O)N1CCC(Nc2c(NCCCN3CCN(c4ccc(OC)cc4)CC3)c(=O)c2=O)CC1", "activity change, negative = growth inhibition": "-0.704% (inactive)"},
      {"smiles": "COc1ccccc1CNC(=O)CCCn1c(=O)c2ccccc2n(CC(=O)NC2CCCC2)c1=O", "activity change, negative = growth inhibition": "-22.2% (inactive)"},
      {"smiles": "COc1cc(C(C(=O)NC2CCCC2)N(Cc2ccccc2)C(=O)c2snc(C(N)=O)c2N)ccc1O", "note": "(centres undefined)", "activity change, negative = growth inhibition": "-13.6% (inactive)"},
      {"smiles": "CC1CC1C(=O)OCC(=O)c1c(N)n(C)c(=O)n(C)c1=O", "note": "(centres undefined)", "activity change, negative = growth inhibition": "-2.39% (inactive)"},
      {"smiles": "O=C(CSc1nnc2c(n1)[nH]c1ccccc12)NC1CCCCC1", "activity change, negative = growth inhibition": "-18.4% (inactive)"},
      {"smiles": "CCn1c(CNC(=O)C23CC4CC(CC(C4)C2)C3)nnc1SCC(=O)Nc1ccc(OC)cc1", "activity change, negative = growth inhibition": "-21.9% (inactive)"},
      {"smiles": "CC(C)C(NC(=O)c1c(F)cccc1F)C(=O)NNC(=O)c1ccccc1", "note": "(centres undefined)", "activity change, negative = growth inhibition": "16.2% (inactive)"},
      {"smiles": "Cc1ccc(-c2noc(CSc3nnc(-c4ccncc4)n3-c3ccc(F)cc3)n2)cc1", "Potency": "11.6 µM (active)"},
      {"smiles": "Cc1ccc(Oc2nc3ccccc3n3c(C)nnc23)cc1", "activity change, negative = growth inhibition": "-14.2% (inactive)"},
      {"smiles": "COc1ccc2[nH]c3nc(SCC(=O)NC4CC4)nnc3c2c1", "activity change, negative = growth inhibition": "-0.657% (inactive)"},
      {"smiles": "COC(C[C@@H](O)C[C@H](O)[C@H](C)OCc1ccccc1)OC", "activity change, negative = growth inhibition": "-2.51% (inactive)"},
      {"smiles": "COc1cccc(CNc2nc3nc4c(c(=O)n3[nH]2)CCC4)c1", "activity change, negative = growth inhibition": "7.39% (inactive)"},
      {"smiles": "COc1ccc(C)cc1S(=O)(=O)N(CC(=O)Nc1cccc([N+](=O)[O-])c1)c1ccc(C)cc1", "Potency": "18.4 µM (active)"},
      {"smiles": "CCN(CC)CCNC(=O)c1ccc(NS(=O)(=O)c2ccc3c(c2)OCCO3)cc1", "activity change, negative = growth inhibition": "12% (inactive)"},
      {"smiles": "COc1ccccc1N1CCN(/N=C\\C(Br)=C\\c2ccccc2)CC1", "Potency": "8.2 µM (active)"},
      {"smiles": "CCN(CC)CCCNC(=O)CCc1ccccc1", "activity change, negative = growth inhibition": "16.4% (inactive)"},
      {"smiles": "O=C(CNC(=O)c1ccc(Br)o1)Nc1ccccc1", "activity change, negative = growth inhibition": "6.19% (inactive)"},
      {"smiles": "CC(C)=CCc1c(O)c(CC=C(C)C)c2occ(-c3ccc(O)cc3)c(=O)c2c1O", "Potency": "18.4 µM (active)"},
      {"smiles": "COc1cc(C(c2c(NC(=O)c3ccco3)sc(C)c2C)N2CCOCC2)cc(OC)c1OC", "note": "(centres undefined)", "Potency": "23.1 µM (active)"},
      {"smiles": "O=C(CCNS(=O)(=O)c1ccc(Br)s1)NCc1ccccc1Cl", "activity change, negative = growth inhibition": "5% (inactive)"},
      {"smiles": "CC(C)(C)C(=O)c1c(N)[nH]c(C(=O)c2ccccc2)c1-c1ccc(F)cc1", "activity change, negative = growth inhibition": "-29.4% (inactive)"},
      {"smiles": "CCCn1c(N)c(C(=O)CSc2nnc(-c3cccnc3)n2-c2ccc(C)cc2C)c(=O)[nH]c1=O", "activity change, negative = growth inhibition": "-6.68% (inactive)"},
      {"smiles": "Cc1ccc(NC(=O)C(CC(=O)O)C2CCCO2)c(C)c1", "note": "(centres undefined)", "activity change, negative = growth inhibition": "-2.25% (inactive)"},
      {"smiles": "CCC(C)[C@H]1COCCS(=O)(=O)N1Cc1ccc(C)cc1", "note": "(some centres undefined)", "activity change, negative = growth inhibition": "-18.2% (inactive)"},
      {"smiles": "Cc1cccc(C)c1NC(=O)CS(=O)CC(=O)N1CCN(c2ccccc2)CC1", "note": "(centres undefined)", "activity change, negative = growth inhibition": "-12.8% (inactive)"}
    ]}
  ]
}
